The values that follow come from PubChem BioAssay (EPA / NIEHS).

A short description of assay [1]: ATG_PBREM_CIS: Attagene CIS-FACTORIAL HepG2 Assay for human Phenobarbital-responsive Enhancer Module (PBREM) (AID 2282955). Conditions: HepG2 PBREM cis-reporter, Attagene multiplexed transcription; actives raise or lower the signal. The gist of the method: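 Fluorescence of labelled reporter cDNA fragments, resolved by capillary electrophoresis, gives mRNA induction in transfected HepG2 cells treated for 24 h; DMSO serves as negative control and baseline.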

Assay [2] has as its target Paired box protein Pax-6 (Homo sapiens) (UniProt P26367). Briefly: ATG_Pax6_CIS: Attagene CIS-FACTORIAL HepG2 Assay for human Paired Box 6 (PAX6) (AID 2282956). Conditions: HepG2 CIS-FACTORIAL PAX6 reporter transcription, RNA readout; actives raise or lower the signal. In a few lines:
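Multiplexed cis-reporter HepG2 system; 24 h treatment; reporter mRNA read by RT-PCR/CE fluorescence; bidirectional fit vs DMSO.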

The nature of assay [3]: ATG_PXRE_CIS: Attagene CIS-FACTORIAL HepG2 Assay for human Pregnane X Receptor Element (PXRE) (AID 2282957). Conditions: HepG2 Attagene CIS-FACTORIAL PXRE reporter, mRNA; actives raise or lower the signal. In a few lines:
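Cells: HepG2, transiently transfected reporter units under cis promoter control. Exposure: 24 h. Detection: reporter mRNA via RT-PCR/CE fluorescence; bidirectional fitting, DMSO-referenced.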

Assay [4] can be described thus: ATG_PPRE_CIS: Attagene CIS-FACTORIAL HepG2 Assay for human Peroxisome Proliferator-activated Response Element (PPRE) (AID 2282958). Conditions: HepG2 PPRE cis-element reporter, Attagene transcription factor profiling; actives raise or lower the signal. The gist of the method: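 Cells are first transfected transiently with the multiplexed reporter library, then dosed for 24 h. Total RNA is reverse-transcribed, amplified, fluorescently end-labeled and HpaI-cut before capillary electrophoresis; activity is fitted bidirectionally against DMSO controls.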

Assay [5] in a line: ATG_RORE_CIS: Attagene CIS-FACTORIAL HepG2 Assay for human RAR-related Orphan Receptor Element (RORE) (AID 2282959). Conditions: HepG2 Attagene cis-factorial RORE reporter, mRNA; actives raise or lower the signal. In a few lines: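 Cells were HepG2 carrying transfected cis-regulated reporter constructs, dosed for 24 hours. Total RNA was reverse-transcribed and reporter cDNA amplified, fluorescently labeled and sized by capillary electrophoresis. Activity was fitted bidirectionally relative to DMSO.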

Assay [6] can be described thus: ATG_Sox_CIS: Attagene CIS-FACTORIAL HepG2 Assay for human SRY-box transcription factor (SOX) (AID 2282960). The conditions noted are these: HepG2 Attagene cis-factorial SOX reporter, mRNA; actives raise or lower the signal. In a few lines:
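Transient MRTU transfection of HepG2; 24 h compound incubation; TriZol RNA, oligo(dT) RT, PCR, 6-FAM primer extension, HpaI cut, CE. Bidirectional fit, DMSO = baseline.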

Assay [7] addresses Transcription factor Sp1 (Homo sapiens) (UniProt P08047). Briefly: ATG_Sp1_CIS: Attagene CIS-FACTORIAL HepG2 Assay for human Specificity Protein 1 (Sp1) (AID 2282961). Conditions: HepG2 Sp1 cis-reporter transcription, actives raise or lower the signal. In a few lines:
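Endogenous Sp1 activity was gauged in human liver HepG2 cells bearing transfected reporter units under a cis-regulating promoter. After 24 h dosing, reporter mRNA was quantified by RT-PCR with capillary electrophoresis, and activity fitted bidirectionally versus DMSO.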

The nature of assay [8]: ATG_SREBP_CIS: Attagene CIS-FACTORIAL HepG2 Assay for human Sterol Regulatory Element Binding (SREBP) (AID 2282962). Conditions: HepG2 Attagene cis-factorial SREBP reporter, mRNA; actives raise or lower the signal. In a few lines:
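mRNA induction of transfected cis-promoter reporters in HepG2 cells, 24 h post-dose. Detection: RT-PCR with 6-FAM-labelled products, HpaI digest, capillary electrophoresis. DMSO served as negative control and baseline.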

The target of assay [9] is Signal transducer and activator of transcription 3 (Homo sapiens) (UniProt P40763). Kind of assay: ATG_STAT3_CIS: Attagene CIS-FACTORIAL HepG2 Assay for human Signal Transducer and Activator of Transcription 3 (STAT3) (AID 2282963). Conditions: HepG2, Attagene cis-factorial STAT3 reporter transcription; actives raise or lower the signal. In a few lines:
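Endogenous STAT3-responsive cis-element activity was read in transiently transfected HepG2 cells after 24 h treatment. Reporter transcripts were quantified via RT-PCR and capillary electrophoresis, with DMSO as negative control and bidirectional curve fitting.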

The nature of assay [10]: ATG_TA_CIS: Attagene CIS-FACTORIAL HepG2 Assay for human TA Basal Promoter (AID 2282964). The conditions noted are these: HepG2 Attagene CIS-factorial TA basal promoter reporter; actives raise or lower the signal. The gist of the method:
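Read-out: fluorescent reporter-transcript fragments resolved by capillary electrophoresis after RT-PCR and HpaI digestion. Source: HepG2 cells carrying transiently transfected multi-reporter cis constructs, treated 24 h. Endpoint fitted bidirectionally relative to DMSO.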

A short description of assay [11]: ATG_TCF_b_cat_CIS: Attagene CIS-FACTORIAL HepG2 Assay for human T-Cell-Factor with beta-catenin (TCF/b-cat) (AID 2282965). Conditions: HepG2 TCF/beta-catenin cis-reporter transcription, actives raise or lower the signal. The gist of the method: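 Endogenous TCF/LEF activity read as reporter transcript level via RT-PCR and capillary electrophoresis fluorescence in transfected HepG2, 24 h exposure; gain or loss of signal fitted against DMSO controls.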

The nature of assay [12]: ATG_TAL_CIS: Attagene CIS-FACTORIAL HepG2 Assay for human TAL Basal Promoter (AID 2282966).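 Note: background control endpoint measuring basal TAL promoter reporter mRNA not a specific factor.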 The conditions noted are these: HepG2 Attagene cis-factorial TAL promoter reporter; actives raise or lower the signal. The gist of the method: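 RT-PCR plus capillary electrophoresis quantifies reporter mRNA induction in transiently transfected HepG2 cells after 24 h chemical treatment. DMSO serves as negative control and baseline for bidirectional fitting.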

Assay [13] in a line: ATG_TGFb_CIS: Attagene CIS-FACTORIAL HepG2 Assay for human Transforming Growth Factor (TGF) (AID 2282967). Conditions: HepG2 Attagene CIS TGFb reporter, mRNA transcription; actives raise or lower the signal. The gist of the method: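 Transient MRTU transfection of HepG2 (FuGene 6). Dose 24 h. TriZol RNA, oligo(dT) RT, PCR, 6-FAM primer extension, HpaI cut, CE. Bidirectional fit, DMSO = baseline.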

Assay [14] can be described thus: ATG_VDRE_CIS: Attagene CIS-FACTORIAL HepG2 Assay for human Vitamin D Receptor Element (VDRE) (AID 2282968). Conditions: HepG2 VDRE cis-reporter transcription, actives raise or lower the signal. The gist of the method: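 Reporter mRNA induction, quantified by capillary electrophoresis of fluorescently labelled RT-PCR products, was read 24 h after dosing HepG2 cells carrying transiently transfected cis-regulated reporter units; gain or loss relative to DMSO.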

In assay [15] the target is Nuclear receptor subfamily 1 group I member 3 (Homo sapiens) (UniProt Q14994). Kind of assay: ATG_CAR_TRANS: Attagene TRANS-FACTORIAL HepG2 Assay for human Constitutive Androstane Receptor (CAR) (AID 2282969; active = hit-call score of the fitted dose curve at least 0.9, where 1 is the maximum;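 note: activators raise reporter mRNA above DMSO so AC50 marks induction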). The conditions noted are these: HepG2 Attagene TRANS-FACTORIAL CAR reporter. In a few lines:
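Readout is reporter mRNA induction, quantified by fluorescent primer extension and capillary electrophoresis after RT-PCR. Cells were HepG2 transiently carrying chimeric NR-Gal4 constructs with GAL4-UAS reporters, treated for 24 h; activity scored upward from DMSO.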

In assay [16] the target is X-box-binding protein 1 (Homo sapiens) (UniProt P17861). Briefly: ATG_Xbp1_CIS: Attagene CIS-FACTORIAL HepG2 Assay for human X-box Binding Protein 1 (XBP1) (AID 2282972). The conditions noted are these: HepG2 XBP1 cis-element reporter, Attagene multiplex; actives raise or lower the signal. The gist of the method: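 Fluorescence-labelled cDNA fragments from reporter transcripts, separated by capillary electrophoresis, give the signal. Source: HepG2 cells transfected with promoter-driven reporter units, harvested 24 h post-dose. DMSO served as reference for bidirectional curve fitting.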
Sequence of X-box-binding protein 1 (Homo sapiens) (P17861 whole entry, looked up, the tested form may be a part): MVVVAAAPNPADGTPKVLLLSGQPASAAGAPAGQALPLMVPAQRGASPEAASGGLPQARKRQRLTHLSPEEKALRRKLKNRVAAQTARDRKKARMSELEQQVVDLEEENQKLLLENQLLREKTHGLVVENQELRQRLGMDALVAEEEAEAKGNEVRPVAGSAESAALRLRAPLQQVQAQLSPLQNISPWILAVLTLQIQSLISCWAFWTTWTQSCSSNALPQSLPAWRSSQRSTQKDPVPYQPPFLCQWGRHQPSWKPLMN

A short description of assay [17]: ATG_M_19_TRANS: Attagene TRANS-FACTORIAL HepG2 Assay for M19 Transcription Factor (Internal Marker) (AID 2282974; active = hit-call score of the fitted dose curve at least 0.9, where 1 is the maximum). Conditions: HepG2 Attagene TRANS-FACTORIAL M19 internal marker reporter. The gist of the method:
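Cells: human HepG2, transiently transfected with multiplexed reporter transcription units. Exposure: 24 h. Detection: RT-PCR of reporter mRNA with capillary electrophoresis. Analysis: gain-of-signal vs DMSO.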

For assay [18], the target named is Estrogen receptor (Homo sapiens) (UniProt P03372). Kind of assay: ATG_ERa_TRANS: Attagene TRANS-FACTORIAL HepG2 Assay for human Estrogen Receptor alpha (ERa) (AID 2282970; active = hit-call score of the fitted dose curve at least 0.9, where 1 is the maximum). Conditions: HepG2 Attagene TRANS ERa GAL4 reporter, mRNA. The gist of the method: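 Cells: HepG2, transiently transfected. Construct: GAL4-UAS reporter units regulated by exogenous NR-Gal4 chimeras. Time: 24 h. Detection: reporter mRNA by RT-PCR, capillary electrophoresis, fluorescence. Baseline: DMSO, upward fitting.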
Sequence of Estrogen receptor (Homo sapiens) (P03372 whole entry, looked up, the tested form may be a part): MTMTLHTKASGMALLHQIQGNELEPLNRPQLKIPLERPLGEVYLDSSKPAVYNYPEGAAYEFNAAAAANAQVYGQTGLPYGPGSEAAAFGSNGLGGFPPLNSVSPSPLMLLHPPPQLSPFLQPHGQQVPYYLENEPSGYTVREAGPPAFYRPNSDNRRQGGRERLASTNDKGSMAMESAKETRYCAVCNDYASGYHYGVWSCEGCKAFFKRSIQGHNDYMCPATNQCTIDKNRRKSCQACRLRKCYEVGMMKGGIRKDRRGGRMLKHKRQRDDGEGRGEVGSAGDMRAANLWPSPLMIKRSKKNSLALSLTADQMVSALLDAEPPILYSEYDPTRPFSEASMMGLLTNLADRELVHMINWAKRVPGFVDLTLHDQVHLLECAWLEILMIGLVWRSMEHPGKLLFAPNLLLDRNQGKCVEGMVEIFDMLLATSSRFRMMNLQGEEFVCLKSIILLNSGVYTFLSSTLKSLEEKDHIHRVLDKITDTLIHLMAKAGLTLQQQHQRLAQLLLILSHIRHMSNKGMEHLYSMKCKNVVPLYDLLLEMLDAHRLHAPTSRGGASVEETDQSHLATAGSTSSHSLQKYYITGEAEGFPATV

Assay [19] is described as follows: ATG_GAL4_TRANS: Attagene TRANS-FACTORIAL HepG2 Assay for GAL4 (Internal Marker) (AID 2282976; active = hit-call score of the fitted dose curve at least 0.9, where 1 is the maximum). Conditions: HepG2 Attagene TRANS GAL4 internal marker reporter. In a few lines:
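In transfected human HepG2 liver cells dosed 24 h, GAL4 reporter mRNA serves as a baseline marker. Detection by RT-PCR with fluorescent capillary electrophoresis, activity fitted upward relative to DMSO.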

Records with an inconclusive call do not appear. Activity calls are given as the source filed them. Rule for the calls, unless noted: active = hit-call score of the fitted dose curve at least 0.9, where 1 is the maximum; inactive = score below 0.9.

Sequence of Paired box protein Pax-6 (Homo sapiens) (P26367 whole entry, looked up): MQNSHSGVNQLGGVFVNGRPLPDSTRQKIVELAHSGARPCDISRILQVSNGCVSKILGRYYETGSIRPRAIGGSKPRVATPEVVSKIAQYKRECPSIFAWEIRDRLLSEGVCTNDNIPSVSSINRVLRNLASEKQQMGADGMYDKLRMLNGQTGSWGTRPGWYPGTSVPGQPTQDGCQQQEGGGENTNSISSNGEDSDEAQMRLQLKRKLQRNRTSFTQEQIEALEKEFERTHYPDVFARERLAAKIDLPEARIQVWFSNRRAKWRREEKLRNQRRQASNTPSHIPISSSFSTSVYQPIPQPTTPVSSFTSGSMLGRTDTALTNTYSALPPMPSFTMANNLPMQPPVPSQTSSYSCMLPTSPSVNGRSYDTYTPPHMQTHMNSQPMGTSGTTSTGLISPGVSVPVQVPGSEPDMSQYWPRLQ
Sequence of Transcription factor Sp1 (Homo sapiens) (P08047 whole entry, looked up): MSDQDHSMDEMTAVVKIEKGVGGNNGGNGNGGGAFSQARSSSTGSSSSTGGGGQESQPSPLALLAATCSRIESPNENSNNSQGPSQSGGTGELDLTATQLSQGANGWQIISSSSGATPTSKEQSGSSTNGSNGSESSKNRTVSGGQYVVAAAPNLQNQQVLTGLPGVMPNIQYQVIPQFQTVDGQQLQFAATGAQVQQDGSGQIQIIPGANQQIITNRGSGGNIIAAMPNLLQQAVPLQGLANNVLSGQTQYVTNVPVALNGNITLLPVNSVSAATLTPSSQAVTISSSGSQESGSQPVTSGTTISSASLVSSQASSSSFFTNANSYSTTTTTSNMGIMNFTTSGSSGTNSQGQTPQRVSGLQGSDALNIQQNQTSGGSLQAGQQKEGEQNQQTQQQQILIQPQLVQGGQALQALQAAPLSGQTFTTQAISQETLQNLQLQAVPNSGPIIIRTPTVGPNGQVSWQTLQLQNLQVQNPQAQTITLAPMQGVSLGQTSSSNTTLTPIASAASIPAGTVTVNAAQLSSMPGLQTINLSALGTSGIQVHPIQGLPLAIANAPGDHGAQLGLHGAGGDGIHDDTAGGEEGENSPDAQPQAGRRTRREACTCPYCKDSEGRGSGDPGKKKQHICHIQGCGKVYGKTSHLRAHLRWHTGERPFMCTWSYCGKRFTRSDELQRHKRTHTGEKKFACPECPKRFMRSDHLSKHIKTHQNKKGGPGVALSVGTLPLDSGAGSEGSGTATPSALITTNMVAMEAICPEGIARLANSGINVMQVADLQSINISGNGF
Sequence of Signal transducer and activator of transcription 3 (Homo sapiens) (P40763 whole entry, looked up): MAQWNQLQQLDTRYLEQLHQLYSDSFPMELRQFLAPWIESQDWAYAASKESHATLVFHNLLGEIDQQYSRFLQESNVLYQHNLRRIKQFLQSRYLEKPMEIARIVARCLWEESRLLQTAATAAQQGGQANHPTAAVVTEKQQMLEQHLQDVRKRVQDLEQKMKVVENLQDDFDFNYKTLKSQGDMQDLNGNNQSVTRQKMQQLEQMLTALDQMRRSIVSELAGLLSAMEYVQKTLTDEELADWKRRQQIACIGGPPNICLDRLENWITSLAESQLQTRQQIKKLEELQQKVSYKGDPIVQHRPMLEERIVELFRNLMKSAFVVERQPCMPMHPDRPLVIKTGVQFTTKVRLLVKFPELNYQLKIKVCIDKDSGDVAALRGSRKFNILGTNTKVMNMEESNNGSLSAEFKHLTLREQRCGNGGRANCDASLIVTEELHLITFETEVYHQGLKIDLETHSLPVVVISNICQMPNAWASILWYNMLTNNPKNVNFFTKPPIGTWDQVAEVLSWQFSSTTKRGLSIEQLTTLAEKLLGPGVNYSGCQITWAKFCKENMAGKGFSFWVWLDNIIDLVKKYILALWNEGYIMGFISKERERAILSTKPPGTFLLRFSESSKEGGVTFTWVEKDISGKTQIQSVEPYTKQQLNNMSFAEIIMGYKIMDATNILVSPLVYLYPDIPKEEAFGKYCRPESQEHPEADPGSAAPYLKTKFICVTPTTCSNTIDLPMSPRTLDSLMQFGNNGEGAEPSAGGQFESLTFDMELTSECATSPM
Sequence of Nuclear receptor subfamily 1 group I member 3 (Homo sapiens) (Q14994 whole entry, looked up, the tested form may be a part): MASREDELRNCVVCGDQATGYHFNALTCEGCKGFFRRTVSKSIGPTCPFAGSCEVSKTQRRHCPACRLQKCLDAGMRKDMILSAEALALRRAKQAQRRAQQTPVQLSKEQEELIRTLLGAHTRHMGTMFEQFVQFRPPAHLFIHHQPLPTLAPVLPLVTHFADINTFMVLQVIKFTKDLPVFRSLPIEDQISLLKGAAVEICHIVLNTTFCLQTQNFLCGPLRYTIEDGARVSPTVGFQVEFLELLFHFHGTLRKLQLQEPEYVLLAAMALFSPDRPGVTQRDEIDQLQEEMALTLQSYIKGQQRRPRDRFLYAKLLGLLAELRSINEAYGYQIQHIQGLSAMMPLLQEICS

Regarding `CC(C)COC(=O)CC(C(=O)OCC(C)C)S(=O)(=O)O` (configuration not stated), the result in assay [1], in [2], in [4], in assay [5], in assay [6] and in [7] was inactive. Further, the molecule was classed as inactive in assay [8], in [9], in assay [10], in [11], in [12] and in assay [13]. For the same molecule, the call in [14], in assay [15], in assay [16] and in assay [17] was inactive. Moreover, the AC50 in assay [3] was 29.5 µM (active).

Turning to `CCCC/C=C/C=C\C=O`, the result in assay [1], in assay [4], in assay [5], in [7], in assay [8] and in assay [9] was inactive. For the same molecule, the molecule was classed as inactive in assay [10], in assay [12], in [13], in assay [18], in assay [17] and in assay [19]. Besides, the AC50 in [2] is 100 µM (active); in assay [3], 2.79 µM (active); in [6], 162 µM (active); in [11] it was 100 µM (active); in assay [14], 6.51 µM (active); in [16], 178 µM (active).

As to `CC(C)CC(=O)OCc1ccccc1`, the result in [1], in assay [2], in [3], in [4], in [5] and in assay [6] was inactive. Moreover, the molecule was called inactive in [7], in assay [8], in [9], in assay [10], in assay [11] and in assay [12]. Moreover, the outcome in assay [13], in assay [14], in [15], in assay [18] and in assay [19] was inactive.

`CC(C)c1ccc(O)c(C(C)C)c1`: the outcome in assay [1], in assay [2], in assay [4], in [5], in [6] and in assay [7] was inactive. Also, the molecule was called inactive in assay [8], in assay [9], in assay [11], in [12], in [13] and in [14]. The molecule was classed as inactive in [15], in [16] and in assay [17]. Also, the AC50 in assay [3] is 2.98 µM (active); in assay [18] it was 33.4 µM (active).

`N#Cc1ccc(C2CCCc3cncn32)cc1` (configuration not stated): the outcome in assay [1], in [2], in [4], in [5], in assay [6] and in assay [7] was inactive. In addition, the outcome in assay [8], in assay [9], in assay [10], in assay [11], in assay [12] and in assay [13] was inactive. The molecule was called inactive in [14], in assay [15], in [17] and in assay [19]. For the same molecule, the AC50 in assay [3] is 23.9 µM (active); in assay [18], 25.8 µM (active).

For the molecule `Oc1ccccc1Cc1ccccc1O`, the outcome in assay [1], in assay [4], in [5], in assay [6], in [7] and in assay [9] was inactive. In addition, the call in [10], in assay [12], in assay [13], in [17] and in [19] was inactive. For the same molecule, the AC50 in assay [2] was 100 µM (active); in assay [3] it was 26.3 µM (active); in assay [8] it was 64.5 µM (active); in assay [11] it was 37.9 µM (active); in [14], 133 µM (active); in [18], 18.1 µM (active).

Take `CC(C)(C)N`: the result in assay [1], in assay [2], in assay [3], in [4], in [5] and in assay [6] was inactive. Further, the call in [7], in assay [8], in assay [9], in [10], in [11] and in assay [12] was inactive. The call in assay [13], in assay [14], in assay [16] and in [19] was inactive.

Take `C=CC(=O)OCCCCCCCC(C)C`: the result in [1], in [2], in assay [6], in assay [7], in assay [8] and in [9] was inactive. Besides, the outcome in assay [10], in [11], in assay [12], in [14], in assay [18] and in [16] was inactive. Further, the result in [19] was inactive. Besides, the AC50 in [3] is 7.99 µM (active); in [4], 71.1 µM (active); in assay [5], 100 µM (active); in assay [13], 55 µM (active).
